In publication PMC10726135, “HNF4α isoforms regulate the circadian balance between carbohydrate and lipid metabolism in the liver”:
In all, about 18,000 sequences were measured (“log2 normalized intensity”: median about 0.36, highest 2% from about 7.3 on). The sample as a whole holds a higher share of the highest values than the screen did.

Target: T1, HNF4alpha8 (COS-7 nuclear extract) (Homo sapiens, UniProt P41235-5 1-452)
T1 sequence: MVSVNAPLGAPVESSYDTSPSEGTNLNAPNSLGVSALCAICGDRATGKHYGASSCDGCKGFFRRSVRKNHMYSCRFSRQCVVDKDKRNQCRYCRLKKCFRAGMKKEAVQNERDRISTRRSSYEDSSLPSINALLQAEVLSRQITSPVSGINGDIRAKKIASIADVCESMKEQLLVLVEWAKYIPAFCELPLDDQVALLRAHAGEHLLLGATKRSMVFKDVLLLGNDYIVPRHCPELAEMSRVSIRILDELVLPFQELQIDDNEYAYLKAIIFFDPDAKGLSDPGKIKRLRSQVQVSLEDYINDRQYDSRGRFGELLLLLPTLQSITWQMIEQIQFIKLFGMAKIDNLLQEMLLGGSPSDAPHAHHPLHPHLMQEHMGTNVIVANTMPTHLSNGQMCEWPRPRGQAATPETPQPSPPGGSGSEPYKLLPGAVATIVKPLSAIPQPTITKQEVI
Test: protein-binding microarray; COS-7 nuclear extract on double-stranded Agilent 4x180k PBM; binding buffer, salt, pH and temperature not given in the material; high values mean tight binding
Conditions: chain copies: 2; label: 3' end of strand 1 on the slide; dsDNA, one strand shown
How it was run: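 Double-stranded oligonucleotides of ~60 nt, representing ~44,000 test sequences in quadruplicate, made up a custom Agilent SurePrint G3 4x180k array. Nuclear extracts from COS-7 cells transiently transfected by CaPO4 with a human HNF4α isoform expression vector were applied, and bound HNF4α was imaged at 2-µm resolution on an Agilent G2565CA scanner. Binding signal refers to the background-corrected, normalized gProcessedSignal output of Agilent software.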

Sequence | binding signal [log2 normalized intensity]
AGTGTTTCAAAGGAGTGTCTTTCTCCTTGAGCCTAGGGAGATTAGAGTATCGGTCGA | 1.38
GGGGGTTTGCAACCTTTGATAACCTACAACGCCTAGGGAGATTAGAGTATCGGTCGA | 1.37
GGGTATGAATTTAACCTTTGCTCTCTGAAAGCCTAGGGAGATTAGAGTATCGGTCGA | 6.63
TCTTTGCACTTGATGTTCCCCCTCCCTGGAGCCTAGGGAGATTAGAGTATCGGTCGA | 4.84
CTCTCCCTCCTCTCTGAGCAGTCAAACTGGGCCTAGGGAGATTAGAGTATCGGTCGA | 1.89
ACTGCTTACCCTGCAGTGTGACCTTTGCCTGCCTAGGGAGATTAGAGTATCGGTCGA | 8.52
TTTGTCACATTCCAGACTTTGTACAAGGGCGCCTAGGGAGATTAGAGTATCGGTCGA | 3.1
CACTCATGGTGTTTGCTTTGTGAAGGCTTAGCCTAGGGAGATTAGAGTATCGGTCGA | 0.417
GCTCTAGACATCGACCTTTGTGGGCTTCAGGCCTAGGGAGATTAGAGTATCGGTCGA | 3.19
ACAAAGAAATGTAACCTTTGGCCAATTGCAGCCTAGGGAGATTAGAGTATCGGTCGA | 5.13
CTCTGGCCAGAGAGATGTCAGCCCAAGATAGCCTAGGGAGATTAGAGTATCGGTCGA | 3.25
ATCAAGGATTTTTTCTTGGACTTTGGTCATGCCTAGGGAGATTAGAGTATCGGTCGA | 8.58
GGGAAGCAGTGAGGGTGGGTTCAAAGGTCAGCCTAGGGAGATTAGAGTATCGGTCGA | 8.86
AAAGTCCAACACAGAAGCCTTTTGTTCTTTGCCTAGGGAGATTAGAGTATCGGTCGA | 2.15
CTTTCCTGGTGCCTCCTTATCTCCCCAACTGCCTAGGGAGATTAGAGTATCGGTCGA | 3.48
GGGTCAGTTTATCTAAGATTCCCCCTACCCGCCTAGGGAGATTAGAGTATCGGTCGA | 4
AAGGGTCAAGGGTCATTTGTTTTTACAGACGCCTAGGGAGATTAGAGTATCGGTCGA | 6.77
TGCCCTCACAGGTTCCAGCATGGACTTCACGCCTAGGGAGATTAGAGTATCGGTCGA | 3.32
TATGCTCTCTCTCCACCTGGAGGGACTTTGGCCTAGGGAGATTAGAGTATCGGTCGA | 3.06
AAAGCCTAGGCTCCAGGGCACTGCCCTTTGGCCTAGGGAGATTAGAGTATCGGTCGA | 3.51
GGGTGGGGTGCTGCCTTTCCTGTGACTTTTGCCTAGGGAGATTAGAGTATCGGTCGA | 2.09
TGTGGGTAATTAATCTGATCGCCCTCCCCCGCCTAGGGAGATTAGAGTATCGGTCGA | 5.29

Sequence | binding signal [log2 normalized intensity]
ATCTAGGTGAGGGATGAGGACTTTGATCAGGCCTAGGGAGATTAGAGTATCGGTCGA | 6.79
AAAGCCATCAGCACTGGTTCAAAGTGTAGCGCCTAGGGAGATTAGAGTATCGGTCGA | 1.25
AAAAAGTCCCTGGTCCCATAGGAAAGTGAGGCCTAGGGAGATTAGAGTATCGGTCGA | -0.813
ATGCACGTGCTCCAGGAGGGGAGGAGGGTCGCCTAGGGAGATTAGAGTATCGGTCGA | 3.4
CCTATGGTATGTATGGAATGTCACTTTCTGGCCTAGGGAGATTAGAGTATCGGTCGA | 1.79
AGAATCATCTTTGAGCTGGATGACCTTTGTGCCTAGGGAGATTAGAGTATCGGTCGA | 8.24
TGCCATGATAAGCAGTGTGGACTTTTTCCTGCCTAGGGAGATTAGAGTATCGGTCGA | 3.69
CACGTGCAAAGTACAAAGTACAGAGATGGCGCCTAGGGAGATTAGAGTATCGGTCGA | 3.78
ACTGTAACCTTTGCCCCCCTGGGCTCAAGCGCCTAGGGAGATTAGAGTATCGGTCGA | 6.27
TTTGAAAGAAAGAGACCTTTACCCTGACCTGCCTAGGGAGATTAGAGTATCGGTCGA | 4.47
CTGCGTAACTTACAGTGCACTTTGACCGCTGCCTAGGGAGATTAGAGTATCGGTCGA | 7.74
TGCCCTTGACTTTTTGTGGGGGCAGATGTTGCCTAGGGAGATTAGAGTATCGGTCGA | 2.31
TCTTTCAAGATAACAAGGCAAACTTTATCAGCCTAGGGAGATTAGAGTATCGGTCGA | -0.554
ATGACCTTTGAGCAATAGGAAATGGGAGGGGCCTAGGGAGATTAGAGTATCGGTCGA | 3.35
ACAGCAGTGGACTTTGACCTTGGCACTGAAGCCTAGGGAGATTAGAGTATCGGTCGA | 9.68
CCGCCCACCCTTTTTTTTCTTTCTTTTCCCGCCTAGGGAGATTAGAGTATCGGTCGA | 1.46
CCTAAAATTGACCTTTGATCACTCATGGGCGCCTAGGGAGATTAGAGTATCGGTCGA | 8.68
TACTGGGGATGGACTTTGGCCCTCAGCCCAGCCTAGGGAGATTAGAGTATCGGTCGA | 9.48
GCAAATGTGTCTTTTTTAGTCAGCATAGTTGCCTAGGGAGATTAGAGTATCGGTCGA | 1.34
TACTTAGTGTTTTATGTGTATTTACTTATTGCCTAGGGAGATTAGAGTATCGGTCGA | 1.74
TAGTTAGAGTCACTGATAAGTCTGCTTGCCGCCTAGGGAGATTAGAGTATCGGTCGA | -0.858
